NPC1 promoter act: activators of NPC1 promoter. Potency, µM (top dose mostly 9.22 µM), without a hit: at the highest dose activation, usual class: activators. hit rate 2.4% among 320,000. Huh7 NPC1 promoter luciferase reporter, 24 h; further: % of control where 0% means no effect; nearly all actives have a fitted effect of over 60% in size
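Huh7 reporter cells (NPC1 promoter driving luciferase) are dosed with compound for 24 h at 37 °C, 5% CO2; luciferase detection reagent is then added and luminescence measured after 10 min at ambient temperature.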
ELG1 genotox: genotoxicity induction in ELG1-luciferase HEK293T cells. HEK293T ELG1-luciferase reporter, luminescence, 16 h. Potency, µM (titrated, usually from 46 µM), for inactives: top-dose activity change, positive = activation, hits mostly activators. hit rate 1.3% among 330,000; further: % of control where 0% means no effect; nearly all actives have a fitted effect of over 60% in size
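HEK293T cells expressing luciferase-tagged ELG1 were treated with compound or DMSO for 16 hr at 37°C. Luciferase activity was then read after 30 min with ONE-Glo at room temperature; rising signal flags genetic stress.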
Rab9 promoter act: Rab9 promoter activation; Potency, µM (doses to about 9.22 µM), for inactives: at the top dose activation, negative = inhibition, most hits filed as activators; hit rate 2.8% among 320,000; Huh7 Rab9 promoter-luciferase reporter, luminescence, 24 h; AID 485297; further: % of control where 0% means no effect; nearly all actives have a fitted effect of over 60% in size
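Huh7 reporter line, Rab9 promoter upstream of luciferase. Compound exposure 24 h at 37 °C in reduced-serum medium with 10% FBS. Read-out: luminescence.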
SMN2 splice enh: increases expression of the SMN2 splice variant; HEK293 SMN2-luciferase splicing reporter, luminescence, 30-36 h; Potency, µM (highest dose often 46.1 µM), for the others: top-dose activity change, positive = activation, most hits filed as activators; hit rate 2.8% among 210,000; AID 1458; further: % of control where 0% means no effect; nearly all actives have a fitted effect of over 55% in size
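HEK293 cells carry an SMN2 minigene-luciferase reporter in which exon 7 inclusion puts luciferase in frame. Cells were seeded at 2000 cells/well, attached for 10-12 hours, then exposed to compounds for 30-36 hours at 37C before ONE-Glo luminescence.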
FLuc modulator: inhibits or activates purified firefly luciferase, miR-21 counter-screen; Potency, µM (top dose mostly 57.5 µM), for inactives: at the highest dose activity change, negative = inhibition, hits mostly inhibitors; purified FLuc, Km substrates, luminescence inhibition; AID 588342; hit rate 6.9% among 360,000; P08659;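 further: plate controls were vehicle for no effect and reference inhibitor for full effect; nearly all actives have a fitted effect of over 55% in size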
Target sequence (P08659 whole entry, looked up): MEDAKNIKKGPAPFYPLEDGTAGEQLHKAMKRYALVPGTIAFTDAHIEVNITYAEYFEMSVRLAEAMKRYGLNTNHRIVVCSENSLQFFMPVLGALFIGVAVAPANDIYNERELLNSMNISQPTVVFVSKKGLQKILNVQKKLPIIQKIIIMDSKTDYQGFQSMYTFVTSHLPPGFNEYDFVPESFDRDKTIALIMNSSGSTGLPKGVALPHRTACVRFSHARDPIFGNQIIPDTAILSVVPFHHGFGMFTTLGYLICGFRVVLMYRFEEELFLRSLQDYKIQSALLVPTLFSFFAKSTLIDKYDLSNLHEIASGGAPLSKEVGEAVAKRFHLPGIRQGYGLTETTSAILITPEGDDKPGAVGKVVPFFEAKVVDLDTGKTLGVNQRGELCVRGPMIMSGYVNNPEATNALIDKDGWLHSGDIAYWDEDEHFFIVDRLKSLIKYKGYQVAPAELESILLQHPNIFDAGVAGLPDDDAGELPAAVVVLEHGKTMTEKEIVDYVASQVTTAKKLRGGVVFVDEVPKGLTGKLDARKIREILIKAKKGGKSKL
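Purified P. pyralis luciferase, 10 nM final, with Km-level 10 uM D-luciferin and 10 uM ATP in 50 mM Tris acetate pH 7.5, 10 mM Mg acetate, 0.01% Tween-20, 0.05% BSA; 6-point qHTS titration about 60 µM downward; luminescence read.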
* hit, by the source's call; ? = inconclusive; / = no result given; [ ] = remark or other dose. A selection: hits, their analogues and other compounds. The true share with any hit is near 7.4%. The call rests on the fitted dose curve; in most records, active means well fitted curve in the direction sought with a large enough effect; inconclusive means small, poorly fitted or top-dose-only effect, or another doubt; inactive means no such curve, though single readings can be large; an effect the other way counts as inactive or inconclusive. Potency means the concentration at half of the fitted maximal effect.

SMILES	NPC1 promoter act	ELG1 genotox	Rab9 promoter act	SMN2 splice enh	FLuc modulator
O=C1NC(=S)S/C1=C\c1coc2ccc(O)cc2c1=O	14%	10%	9%	/	19µM*
Brc1ccc(Sc2cnc3ccccc3n2)cc1	/	/	/	-11%	?
COc1cc(C(=O)Nc2cccc(-c3nc4cc(C)cc(C)c4o3)c2)cc(OC)c1OC	-3%	-6%	-3%	-16%	5.4µM*
ClC/C=C/CCl	/	/	/	1%	/
Nc1[nH]nc2c1NN(c1ccc(Cl)cc1Cl)N2	?	?	30%	?	12µM*
COc1ccc2nc3sc(C(=O)NCc4cccs4)c(N)c3cc2c1	3.5µM*	?	4µM*	3.5µM*	0.76µM*
CCOc1ccc(NC(=O)c2ccc(NCC(=O)N3CCCCCC3)cc2)cc1	26%	-7%	9%	-4%	11µM*
CC(C)c1ccc(-n2cnn(-c3ncccc3[N+](=O)[O-])c2=O)cc1	1.1µM*	2.3µM*	0.89µM*	7.9µM*	3µM*
Cc1nn(-c2ccc(N3CCCCC3)nn2)c(C)c1CCC(=O)Nc1ccc(F)cc1F	/	/	/	/	15µM*
Cc1cc(C(=O)CN2CCC(C)CC2)c(C)n1-c1ccc(F)cc1	?	?	1.4µM*	13µM*	9.5µM*
Cn1ccs/c1=N\C(=O)Nc1cccc(Cl)c1	0.89µM*	5.2µM*	0.71µM*	/	7.6µM*
Cn1cccc1/C=N/n1cnnc1	0%	-1%	-4%	22µM*	0%
COc1ccc(OC)c(NC(=O)C2=C(C)C(=O)OC23CCCCCC3)c1	/	/	/	/	0%
N/C(=N\OC(=O)c1ccccc1)c1cccnc1	19%	?	30%	/	5.4µM*
Cc1nc(NC(=O)C2CC2)sc1C(=O)Nc1ccccc1Cl	3.5µM*	13%	2.5µM*	/	?
Oc1[nH]c2ccccc2c1N=Nc1c(F)c(F)c(Cl)c(F)c1F	24%	4%	?	/	-3%
Cc1ccccc1OCc1nc(-c2ccccc2)no1	4µM*	?	4µM*	32µM*	4.8µM*
COC(=O)c1ccc(OCC2c3cc(OC)c(OC)cc3CCN2C(=O)COc2ccc(Cl)cc2)cc1 (stereo not drawn)	/	/	/	/	-2%
COc1cccc(Cn2c(=O)c(-c3cccc(C#N)c3)nc3cnc(Nc4ccccc4)nc32)c1	/	/	/	-10%	/
Cc1cc(C(=O)NNC(=S)NCC(C)C)no1	1%	-4%	1%	-11%	0%
Cc1ccc(S(=O)(=O)N(C)CC(=O)N2CCCCCCC2)cc1	-2%	2%	0%	/	1%
CC(=O)N1/C(=C/c2ccc(N(C)C)cc2)C(=O)c2ccccc21	1%	-29%	0%	-38%	17µM*
C/C(=N\NC(=O)c1c(Br)c(C)nn1C)c1cccc(NC(=O)c2ccccc2C)c1	2%	1%	-5%	-3%	12µM*
Cc1cccc(C2c3[nH]c4ccccc4c3CCN2Cc2cccn2-c2ncccn2)c1 (stereo not drawn)	1%	-6%	?	20µM*	-19%
CC(=O)c1sc(NC(=O)c2cc(=O)c3ccccc3o2)nc1C	2.5µM*	?	3.2µM*	11µM*	7.6µM*
SMILES	NPC1 promoter act	ELG1 genotox	Rab9 promoter act	SMN2 splice enh	FLuc modulator
CCn1c(O)c(C=C2N=c3ccccc3=N2)sc1=S	-1%	0%	1%	-13%	2%
COc1ccccc1N(C)S(=O)(=O)c1ccc(C(=O)NNC(=O)c2ccccc2O)cc1	-5%	1%	-26%	/	-1%
COc1ccc(NC(=O)C2CCCN(C(=O)c3cnn(-c4ccccc4)c3-n3cccc3)C2)cc1 (stereo not drawn)	/	/	/	-14%	-12%
Cc1cccc(C)c1NC(=O)COC(=O)c1ccc2c(c1)OCO2	-2%	12%	-4%	4%	0%
Cc1cccc(C)c1Nc1oc(-c2ccccc2)nc1-c1ccccc1F	/	/	/	29%	/
Cc1ccc(-c2cc(C(=O)N3CCN(c4ccccc4O)CC3)c3ccccc3n2)o1	?	0%	2.2µM*	/	0.76µM*
Cc1[nH]n2c(=O)c3c(nc2c1-c1ccc(Cl)cc1)CCC3	-10%	-18%	-23%	/	1%
CN(C)/C=C1\Oc2ccc3ccccc3c2C1=O	3.2µM*	14%	?	18µM*	17µM*
N#C/C(=C\c1cccnc1)c1ccc([N+](=O)[O-])cc1	-3%	-4%	3%	/	-11%
Cc1ccc(C=Nc2ccccc2C(N)=O)o1	?	?	3.5µM*	11µM*	27µM*
CC(=O)O[C@H]1CC[C@@]2(C)C(=CC[C@@H]3[C@H]4CC[C@@H]([C@H](C)C(=O)O)[C@]4(C)CC[C@H]32)C1	/	/	/	2%[9.22 µM]	/
Cc1csc2c(=O)sc(NC(=O)c3ccc(F)cc3Cl)nc12	-1%	-9%	-11%	/	-1%
O=C(NC1=NCCS1)c1ccc(C(F)(F)F)cc1	2.8µM*	?	15%[1.84 µM]	/	11µM*
Cc1ccc(-c2nc(-c3ccccn3)no2)cc1	-28%	-7%	0.0002µM*	/	0.085µM*
O=c1[nH]c2[nH]c(=S)[nH]c(=S)c2[nH]1	/	/	/	-5%[9.22 µM]	/
Cc1ccc(NC(=O)CSc2nccn2Cc2ccco2)c(C)c1	0.89µM*	5.2µM*	0.63µM*	/	4.3µM*
O=C1CCCc2[nH]c(=O)c(-c3nc(-c4cccc([N+](=O)[O-])c4)cs3)cc21	/	/	/	-20%	-1%
O=C(Nc1ccc(Cn2cccn2)cc1)c1ccc(COc2ccccc2Br)cc1	9%	-6%	-5%	-43%	17µM*
Cc1ccccc1NC(=O)c1c(C)oc2ccc(O)c(CN3CCOCC3)c12	/	/	/	1%	-6%
Cc1ccc2nc(-c3ccc(-c4cccc(Cl)c4)cc3)c(NCc3ccccc3)n2c1	2%	-2%	-1%	/	?
CCN(CC)c1ccc(C2Nc3cccc4cccc(c34)N2)cc1	29%	3%	23%	/	11µM*
CCc1ccc(N2C(=O)CC(c3cc(OC)ccc3OC)C3=C2COC3=O)cc1 (stereo not drawn)	/	/	/	-12%	4%
Cc1cccc(-n2ncc3c(NCCCn4ccnc4)ncnc32)c1	27%	?	?	7.1µM*	?
COCCCn1c(=S)[nH]c2sc3c(c2c1=O)CCCC3	-3%	-8%	-4%	/	19µM*
Cc1cc(Cl)ccc1OCc1cc(=O)n2c3c(sc2n1)CCCC3	/	/	/	-6%	-4%
COc1cc(C(=O)Nc2cccc(NC(=O)c3ccccc3)c2)cc(OC)c1OC	-1%	-8%	2%	/	15µM*
O=C(c1cnccn1)N1CCC2(CCCN(Cc3nccs3)C2)CC1	/	/	/	-1%	/
O=C(Nc1nsc(-c2ccccc2)n1)c1cccs1	1.6µM*	0.58µM*	1.1µM*	3.2µM*	4.3µM*
COc1ccc(/C=N/Nc2nncc3ccccc23)c(OC)c1	?	?	?	13µM*	9.5µM*
Cc1cc(C(=O)CSc2nc3ccccc3[nH]2)c(C)n1Cc1ccco1	0.71µM*	?	0.5µM*	?	0.76µM*

Source: PubChem (National Center for Advancing Translational Sciences (NCATS))
